# From PubChem BioAssay (NCATS)
# “And” between values parts separate entries of the source, which are not always exact repeats. Equal values may be shown once. Results filed as inconclusive are left out. Entries that show only a call come without a potency. Values without a mark were called inactive. The source made the active and inactive calls. The call rests on the fitted dose curve; in most records, active means well fitted cell-killing curve with a large enough effect; inconclusive means small, poorly fitted or top-dose-only effect, or effect the other way; inactive means no such curve, though single readings can be large or run the other way.
# Assay: Viability qHTS for spleen associated tyrosine kinase inhibitor (SYKi) drug resistant MV4-11 cells (AID 1963824); further: nearly all actives have a fitted effect of over 35% in size
# Details: SYKi-resistant MV4-11 viability, CellTiter-Glo, 72 h; series mostly up to 45 µM
# Description: Department of Medicine, Hematology/Oncology
# University Hospital Frankfurt, Germany.
# Trials have shown promising clinical activity of the selective SYK inhibitor entospletinib in patients with high expressing HOXA9/MEIS1 acute leukemias. As the development of resistance mechanisms is a common problem in the use of targeted drugs, we performed a chemical library screen to identify drug sensitivities in SYK inhibitor resistant AML cells. […] Glucocorticoids are potent immunosuppressants which work in part by inhibiting the transcription of cytokine genes.
# Described herein is a viability screen to look for activity in the SYK inhibitor drug resistant cell line against four NCATS compound libraries (MIPE 5.0, NPC, NPACT, and Kinase) totaling 11372 compounds. Active hits were reacquired for confirmation and further secondary assay testing.
# SEQUENCE No. (e.g., 1, 2, 3, etc.); […] (e.g., Cells, Incubation, Reagent, etc.); VALUE; DESCRIPTION.
# 1; Media; 2uL; white, solid-bottom Corning assay plate.
# 2; Compounds; 23nL; Echo acoustic dispenser.
# 3; Cell; 5uL; 500 cells per well.
# 4: Incubation; 72hr; 37 C, 5% CO2, 95% humidity.
# 5; Reagent; 3uL; CellTiter-Glo reagent (Promega).
# 6; Incubation; 10min; room temperature.
# 7; Detection; Luminescence; ViewLux plate reader (PerkinElmer).
# NOTES (numbers refer to Sequence numbers above
# 1. Quantitative high-throughput screening (qHTS) of small molecule compounds was conducted on drug resistant SYKi MV4-11 cell line.
# 2. Twenty-three nanoliter of small molecule compounds were added to each assay plates using the Echo acoustic dispenser (Beckman Coulter).
# 3. Cells were seeded into the assay plates at a final density of 500 cells in 5uL of media per well using the Multidrop Combi dispenser.
# 4. Plates were covered with stainless steel gasketed lids and incubated for 72 hours at standard cell culture conditions.
# 5. Viability was assessed by adding 3uL of CellTiter-Glo detection reagent (Promega).
# 6. Plates were covered with gasket lids and incubated for 10 minutes at room temperature.
# 7. Luminescence was measured on a ViewLux plate reader (PerkinElmer).
# Potency means the concentration at half of the fitted maximal effect.
Structure (SMILES),Potency,"viability, % of control"
CC(=O)Oc1cc(C(C)C)c(OCCN(C)C)cc1C,inactive,
O=C(O)CCCc1ccccc1,inactive,
Cc1ccnc(NS(=O)(=O)c2ccc(NC(=O)Nc3ccc(S(=O)(=O)Nc4nccc(C)n4)cc3)cc2)n1,inactive,
COC(=O)C1=COC(OC2OC(CO)C(O)C(O)C2O)C2C(COC(=O)/C=C/c3ccc(O)cc3)C(O)C(O)C12 (stereo not given),inactive,
O=S(c1cc(Cl)cc(Cl)c1O)c1cc(Cl)cc(Cl)c1O,inactive,
COc1cc(/C=C/C=O)cc(OC)c1O[C@@H]1O[C@H](CO)[C@@H](O)[C@H](O)[C@H]1O,inactive,
O=C1C(O)=C(O)C(=O)C(O)=C1O,inactive,
CCCOc1ccc(-c2nc(OC)c3ccccc3n2)cc1,inactive,
CCCCC(=O)N1c2ccccc2NC2=C(C(=O)CCC2)C1c1ccccc1Cl (stereo not given),8.2 µM (active),
C/C1=C\C[C@H](O[C@@H]2O[C@H](CO)[C@@H](O)[C@H](O)[C@H]2O)/C(C)=C/[C@H]2OC(=O)[C@H](C)[C@@H]2CC1,inactive,
CN(C)/N=N/c1nc[nH]c1C(N)=O,inactive,
Nc1nc2c(ncn2[C@@H]2O[C@H](CO)[C@@H](O)[C@H]2O)c(=O)[nH]1,inactive,
O=C(Nc1ccccc1-c1cn2c(CN3CCNCC3)csc2n1)c1ccc2ccccc2n1,20.6 µM (active),
O=C1NC(=O)C(c2c[nH]c3ccccc23)=C1c1c[nH]c2ccccc12,1.16 µM (active),
N#C/C(=C\c1ccc(O)c(O)c1)C(=O)NCc1ccccc1,9.2 µM (active) and 16.6 µM (active),
COc1cc2nccc(Oc3ccc(NC(=O)c4cn(C(C)C)c(=O)n(-c5ccc(F)cc5)c4=O)cc3F)c2cc1OC,0.468 µM (active),
COc1ncc(Nc2ncc([C@H](C)N3CCN(S(C)(=O)=O)CC3)cc2-c2nc(C)nc(N)n2)cc1F,2.35 µM (active),
CCCc1cc(C(=O)N[C@H](Cc2ccc(-c3cccc(OC(F)(F)F)c3)nc2)C(=O)N[C@@H]2CCNC2)sc1C,7.42 µM (active),
Cc1ccc(C(=O)N(CCCN)C(c2oc3cc(Cl)ccc3c(=O)c2Cc2ccccc2)C(C)C)cc1 (stereo not given),inactive,
N#Cc1ccc(O[C@@H]2c3ccccc3C[C@H]2N2CCC[C@@H](N)C2)c(Cl)c1,16.4 µM (active),

Structure (SMILES),Potency,"viability, % of control"
Cn1sc(=O)n(Cc2ccccc2)c1=O,2.91 µM (active),
CC1(C)CCC[C@@]2(C)C1[C@H](OC(=O)/C=C/C=C/C(=O)O)C=C1COC(=O)[C@@]12O (stereo not given in full),inactive,
CCCCCCCOc1ccc(CCC(N)(CO)CO)cc1C(F)(F)F,8.33 µM (active),
COCCc1ccccn1,inactive,
Nc1nc(-c2nn(Cc3ccccc3F)c3ncccc23)nc(N)c1N1CCOCC1,inactive,
Nc1ccc(/C=C/C(=O)NCc2cc3cc(-c4ccc(C(=O)N5CCC(F)(F)CC5)cc4)cc(-c4ccc(F)cc4)c3o2)cn1,0.206 µM (active),
C[C@@H](O)[C@H]1C(=O)N2C(C(=O)O)=C([C@H]3CCCO3)S[C@H]12,inactive,
CNC(=O)c1cccc2cc(Oc3ccnc4cc(OCC5(N)CC5)c(OC)cc34)ccc12,14.8 µM (active) and 20.6 µM (active),
Cc1onc(-c2ccccc2Cl)c1C(=O)N[C@@H]1C(=O)N2[C@@H]1SC(C)(C)[C@@H]2C(=O)O,inactive,
COc1cc(C(O)C2COC(c3ccc(OC4OC(CO)C(O)C(O)C4O)c(OC)c3)C2CO)ccc1O (stereo not given),inactive,
C[C@@H]1C(=O)O[C@H]2[C@@H](O)C34[C@H]5C[C@@H](C(C)(C)C)C36[C@@H](OC(=O)[C@@H]6O)O[C@@]4(C(=O)O5)[C@@]12O (stereo not given in full),inactive,
COc1ccc(C2(C#N)CCC(C(=O)O)CC2)cc1OC1CCCC1 (stereo not given),inactive,
C[C@@H]1O[C@@H](O[C@H]2[C@H](O[C@H]3[C@H](O[C@H]4CC[C@@]5(C)C(CC[C@]6(C)C5CC=C5[C@@H]7CC(C)(C)C[C@@H](O)[C@]7(C)CC[C@]56C)[C@@]4(C)CO)O[C@H](C(=O)O)[C@@H](O)[C@@H]3O)O[C@H](C(=O)O)[C@H](O)[C@@H]2O)[C@H](O)[C@H](O)[C@H]1O (stereo not given in full),,86.7% [at 9.25 µM]
COc1cc([C@H]2OC[C@](O)(Cc3ccc(O[C@@H]4O[C@H](CO)[C@@H](O)[C@H](O)[C@H]4O)c(OC)c3)[C@@H]2CO)ccc1O,inactive,
COc1cccc([C@@H](C)NCCCc2ccccc2Cl)c1,14.8 µM (active),
CC1(C)CCC(CN2CCN(c3ccc(C(=O)NS(=O)(=O)c4ccc(NCC5CCOCC5)c([N+](=O)[O-])c4)c(Oc4cnc5[nH]ccc5c4)c3)CC2)=C(c2ccc(Cl)cc2)C1,10 nM (active) and 41.7 nM (active),
COc1ccc(-c2nc(N3CCOCC3)c3sc(CN(C)c4ncc(C(=O)NO)cn4)cc3n2)cn1,0.0093 µM (active),
CN=C(NC#N)Nc1ccc(C2=NNC(=O)CC2C)cc1 (stereo not given),inactive,
CNC(=O)c1ccc2c(C(=Nc3cccc(CN(C)C)c3)c3ccccc3)c(O)[nH]c2c1,5.8 µM (active) and 3.72 µM (active),
C[C@@H]1O[C@@H](O[C@H]2[C@H](O[C@H]3[C@H](O[C@H]4CC[C@@]5(C)C(CC[C@]6(C)C5CC=C5[C@@H]7CC(C)(C)CC[C@]7(C(=O)O[C@@H]7O[C@H](CO)[C@@H](O[C@@H]8O[C@@H](C)[C@H](O)[C@@H](O)[C@H]8O)[C@H](O)[C@H]7O)CC[C@]56C)C4(C)C)OC[C@H](O)[C@@H]3O)O[C@H](CO)[C@@H](O)[C@@H]2O)[C@H](O)[C@H](O)[C@H]1O (stereo not given in full),,2.33% [at 9.25 µM]
